Reference: PubChem BioAssay (NCATS)
Results filed as inconclusive are left out. Unmarked numbers belong to inactive results. Calls of active or inactive are those of the source. Calls come from the whole dose curve; as a rule, active = well fitted inhibition curve with a large enough effect; inconclusive = small, poorly fitted or top-dose-only effect; inactive = flat fitted curve, though single readings scatter.

Target: Calcium and integrin-binding protein 1 (Homo sapiens) (UniProt Q99828)
Test: Primary qHTS for Identification of Calcium Integrin Binding Protein 1 (CIB1) Competitor (AID 1508620);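 note: GST tagged CIB1 binding a fluorescein labelled alphaIIb integrin peptide tracer; top concentration of the series differs between compounds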
Conditions: CIB1-GST / FITC-alphaIIb peptide fluorescence polarization; series mostly up to 57.7 µM; activity change, negative = inhibition: at the top concentration
Outline: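 Fluorescence polarization competition: CIB1-GST (1 uM final) preincubated with compound 15 min at room temperature, then FITC-labeled alphaIIb peptide (100 nM final) added for another 15 min. Polarization read at Ex 480/Em 540.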
% is set by controls: 0 for no effect and ±100 for the full control effect.

Calcium and integrin-binding protein 1 (Homo sapiens), sequence (Q99828 whole entry, looked up): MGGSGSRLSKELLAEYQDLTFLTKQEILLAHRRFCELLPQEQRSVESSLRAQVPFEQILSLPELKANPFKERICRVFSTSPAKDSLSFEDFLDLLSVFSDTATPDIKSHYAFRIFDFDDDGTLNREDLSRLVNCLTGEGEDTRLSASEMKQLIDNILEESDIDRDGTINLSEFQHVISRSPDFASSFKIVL

| SMILES | activity change, negative = inhibition | Potency |
| --- | --- | --- |
| CC1(C)CC[C@]2(C(=O)O[C@@H]3O[C@H](CO)[C@@H](O)[C@H](O)[C@H]3O)CC[C@]3(C)C(=CCC4[C@@]5(C)C[C@@H](O)[C@H](O)[C@@](C)(CO)C5CC[C@]43C)C2C1 (some centres undefined) | 1.85% [at 30.2 µM] | – |
| CCC(NC(=O)CC(NC(=O)C(CO)NC(=O)C(CC)NC(=O)c1ccc[nH]1)c1ccccc1)C(=O)O (centres undefined) | 4.31% [at 30.2 µM] | – |
| CC(C)C1(O[C@@H]2O[C@H](CO)[C@@H](O)[C@H](O)[C@H]2O)CC=C(CO)CC1 (some centres undefined) | -1.87% | – |
| CC(/C=C/C1(O)C(C)CC(O)CC1(C)C)OC1OC(CO)C(O)C(O)C1O (centres undefined) | -5.87% | – |
| COC(=O)C1=CO[C@@H](O[C@@H]2O[C@H](CO)[C@@H](O)[C@H](O)[C@H]2O)[C@@H]2[C@@H](C(=O)OC)[C@@H](O)C(O)[C@H]12 (some centres undefined) | 4.84% | – |
| C/C(=C\CCC(C(=O)O)C1CCC2(C)C3=C(CCC12C)C1(C)CCC(=O)C(C)(C)C1CC3)C(=O)O (centres undefined) | 0.831% | – |
| CC(C)=CC/C=C(/C)[C@H]1CC[C@]2(C)[C@@H]1[C@H](O)CC1[C@@]3(C)CC[C@H](O)C(C)(C)[C@@H]3[C@@H](O[C@@H]3O[C@H](CO)[C@@H](O)[C@H](O)[C@H]3O[C@@H]3O[C@@H](C)[C@H](O)[C@@H](O)[C@H]3O)C[C@]12C (some centres undefined) | -9.48% [at 30.2 µM] | – |
| CN1C(=O)c2ccccc2NC(=O)[C@]12O[C@@H]2c1cccc(O)c1 | -7.54% [at 114 µM] | – |
| CC(CO[C@@H]1O[C@H](COC(=O)/C=C/c2ccc(O)c(O)c2)[C@@H](O)[C@H](O)[C@H]1O)C1(O)COC(=O)C1 (some centres undefined) | 1.36% | – |
| CC1OC(OC2C(CO)OC(OCC3OC(OC(=O)C45CCC(C)(C)CC4C4=CCC6C7(C)CCC(OC8OC(C(=O)O)C(O)C(OC9OC(CO)C(O)C(O)C9O)C8O)C(C)(C)C7CCC6(C)C4(C)CC5)C(O)C(O)C3O)C(O)C2O)C(O)C(O)C1O (centres undefined) | 0.696% [at 12.4 µM] | – |
| CC12CCC3c4ccc(O)cc4CCC3C1CCC2OC1OC(C(=O)O)C(O)C(O)C1O (centres undefined) | -0.0165% [at 114 µM] | – |
| CC(=O)[C@@H]1CC[C@]2(C(=O)O)CC[C@]3(C)C(CCC4[C@@]5(C)CC[C@H](O)C(C)(C)C5CC[C@]43C)C12 (some centres undefined) | 1.69% | – |
| CCN[C@@H]1C[C@H](N)[C@@H](O[C@H]2OC(CN)=CC[C@H]2N)[C@H](O)[C@H]1O[C@H]1OC[C@](C)(O)[C@H](NC)[C@H]1O | – | inactive |
| Cc1nn(C)c2c1C(c1ccc(C(F)(F)F)cc1)C(C#N)=C(N)O2 (centres undefined) | – | inactive |
| CC1=CC(=O)CC(C)(C)C1(O)CCC(C)O (centres undefined) | 0.25% [at 114 µM] | – |
| CCCC1=CC2=C(CO1)C(=O)C(C)(OC(=O)c1c(C)cc(OC)cc1O)C(O)C2 (centres undefined) | -1.09% | – |
| CC1(C)CCCC2(C)C(CO)C3CCC2C31 (centres undefined) | -5.3% [at 114 µM] | – |
| CCCCS(=O)(=O)Nc1ncnc(OCCOc2ncc(Br)cn2)c1-c1ccc(Br)cc1 | -2.32% [at 114 µM] | – |
| COC(=O)C1=COC(OC2OC(CO)C(O)C(O)C2O)C2C1CC(OC(=O)C(O)CC(=O)O)C2C (centres undefined) | 1.03% | – |
| C=C[C@](C)(CC/C=C(\C)C(=O)O)O[C@@H]1OC[C@H](O)[C@H](O)[C@H]1O | -11.9% | – |

| SMILES | activity change, negative = inhibition | Potency |
| --- | --- | --- |
| COc1cc(C(=O)OC[C@H]2O[C@H](O[C@@]3(CO)O[C@@H](CO)[C@H](O)[C@H]3O)[C@H](O)[C@@H](O)[C@@H]2O)ccc1O | -2.79% | – |
| CC1=CC(=O)CC(C)(C)C1CCC(C)OC1OC(COC(=O)c2cc(O)c(O)c(O)c2)C(O)C(O)C1O (centres undefined) | -5.6% | – |
| OC[C@H]1O[C@@H](OCCc2ccc(O)cc2)[C@H](O)[C@@H](O)[C@@H]1O | -1.89% [at 114 µM] | – |
| CC1=CC(=O)OC(C)(CC(C)(O)C(=O)O)C1 (centres undefined) | 1.71% [at 114 µM] | – |
| CC(=O)O[C@H]1[C@H](C)[C@@H](O)[C@H]2[C@@H]1C=C(C(=O)O)[C@H]1C[C@@H]3[C@H]([C@H]21)[C@H]1C(=O)O[C@@H]2CC[C@@]3(C)O[C@]1(O)[C@@H]2C | 2.82% | – |
| O=C(O)c1cc(O[C@@H]2O[C@H](CO[C@@H]3OC[C@@H](O)[C@H](O)[C@H]3O)[C@@H](O)[C@H](O)[C@H]2O)c2ccccc2c1O | -9.83% | – |
| C=C(C)C(C)C1OC23CC4(CO2)C(CCC2C5(C)CCC(OC6OCC(O)C(OC7OC(CO)C(O)C(OC8OCC(O)C(O)C8O)C7O)C6OC6OC(CO)C(O)C6O)C(C)(C)C5CCC24C)C3C(C)(O)C1OC(C)=O (centres undefined) | 14.5% [at 30.2 µM] | – |
| C=CC(C)(C)C1(CC2NC(=O)C3CCCN3C2=O)C(=O)Nc2cc3c(cc21)C=CC(C)(C)O3 (centres undefined) | 1.05% | – |
| COC(=O)[C@]12C(=O)C(C)=C(O)[C@@]1(C)C(C)=CC1[C@@]34CC[C@@H](OC(C)=O)C(C)(C)C3[C@H](C[C@]12C)OC4=O (some centres undefined) | -5.38% | – |
| OCc1ccccc1O[C@@H]1O[C@H](CO)[C@@H](O)[C@H](O)[C@H]1O | -12.7% [at 114 µM] | – |
| C=C/C=C/[C@@H]1OC[C@H](/C=C/C=C/C)[C@H]1O | 0.116% [at 228 µM] | – |
| CC1CCC2C(C(=O)O)=CC3C(O)C(C)(C)CC123 (centres undefined) | -2.37% [at 114 µM] | – |
| C[C@@H]1C(=O)O[C@H]2CC34[C@H]5C[C@@H](C(C)(C)C)C36[C@@H](OC(=O)[C@@H]6O)OC4(C(=O)O5)[C@]21O (some centres undefined) | 1.41% [at 114 µM] | – |
| C[C@@H]1O[C@@H](O[C@H]2[C@H](O)[C@@H](O)[C@H](OC[C@H]3O[C@@H](OC(=O)[C@]45CCC(C)(C)C[C@H]4C4=CCC6[C@@]7(C)C[C@H](O)[C@H](O[C@@H]8O[C@H](CO)[C@@H](O)[C@H](O)[C@H]8O)[C@@](C)(C(=O)O)C7CC[C@@]6(C)[C@]4(C)CC5)[C@H](O[C@@H]4O[C@H](CO)[C@@H](O)[C@H](O)[C@H]4O)[C@@H](O)[C@@H]3O)O[C@@H]2CO)[C@H](O)[C@H](O)[C@H]1O (some centres undefined) | 0.065% [at 12.4 µM] | – |
| C[C@@H]1O[C@@H](O[C@H]2[C@H](OC(=O)C34CCC5(C)C(=CCC6C7(C)CC(O)C(O[C@@H]8O[C@H](C(=O)O)[C@@H](O)[C@H](O)[C@H]8O)C(C)(C(=O)O)C7CCC65C)C3CC(C)(C)CC4O)O[C@H](C)[C@@H](O)[C@@H]2O)[C@H](O)[C@@H](O[C@@H]2OC[C@](O)(CO)[C@H]2O[C@@H]2O[C@H](CO)[C@@H](O)[C@H](O)[C@H]2O)[C@H]1O (some centres undefined) | -1.08% [at 12.4 µM] | – |
| CC(C)c1nc(N(C)S(C)(=O)=O)nc(-c2ccc(F)cc2)c1/C=C/[C@@H](O)C[C@@H](O)CC(=O)O | -5.25% [at 114 µM] | – |
| CN(NC(=O)CC(=O)NN(C)C(=S)c1ccccc1)C(=S)c1ccccc1 | -23.8% | – |
| COC1CCCC/C(C)=C/C2C=C(C)C(C)C3C(CC(C)C)NC(=O)C23C(=O)C1 (centres undefined) | -2.13% | – |
| C/C(=C/CO)CC[C@@H]1[C@@]2(C)CCC[C@](C)(C(=O)O)C2CC[C@@]1(C)O (some centres undefined) | -2.44% | – |
